Results: PubChem BioAssay (EPA / NIEHS)
Active and inactive are the calls of the source. Rule for the calls: active = hit-call score of the fitted dose curve at least 0.9, where 1 is the maximum; inactive = score below 0.9.

Biological target: Paired box protein Pax-6 (Homo sapiens) (UniProt P26367)
Test: ATG_Pax6_CIS: Attagene CIS-FACTORIAL HepG2 Assay for human Paired Box 6 (PAX6) (AID 2282956)
Settings: HepG2 CIS-FACTORIAL PAX6 reporter transcription, RNA readout; actives raise or lower the signal
Method: ATG_CIS is a cell-based, multiplexed-readout assay that uses HepG2, a human liver cell line, with measurements taken at 24 hours after chemical dosing in a 24-well plate.ATG_Pax6_CIS is one of 52 assay component(s) measured or calculated from the ATG_CIS assay. It is designed to make measurements of mRNA induction, a form of inducible reporter, as detected with fluorescence intensity signals by Reverse transcription polymerase chain reaction (RT-PCR) and Capillary electrophoresis technology.Data from the assay component ATG_Pax6_CIS was analyzed into 1 assay endpoint. This assay endpoint, ATG_Pax6_CIS, was analyzed with bidirectional fitting relative to DMSO as the negative control and baseline of activity. Using a type of inducible reporter, measures of mRNA for gain or loss-of-signal activity can be used to understand the reporter gene at the transcription factor-level as they relate to the gene PAX6. Furthermore, this assay endpoint can be referred to as a primary readout, because this assay has produced multiple assay endpoints where this one serves a reporter gene function. To generalize the intended target to other relatable targets, this assay endpoint is annotated to the dna binding intended target family, where the subfamily is paired box protein.
Human liver HepG2 cells are transiently transfected with multiple reporter transcription units (MRTUs) in 6-well plates using FuGene 6 reagent (Roche; 3 ml FuGene/1 mg DNA). The MRTU constructs are regulated by a cis-regulating element (promoter). […] A major difference between the CIS and TRANS system is that in CIS activities of endogenous TFs are measured, whereas the TRANS assay evaluates changes in activities of exogenous, chimeric NR-Gal4 proteins. […] At the end of 24 hour incubation, total RNA was isolated using TriZol reagent (Invitrogen). The isolated RNA is then reverse-transcribed using oligo(dT) primer and Mo-MLV reverse transcriptase (Invitrogen) with DNAse I (Ambion) treatment for 30 min. The one-tenth of the produced cDNA was amplified by PCR using Taq DNA polymerase (Invitrogen) and two reporter sequence-specific primers. The PCR products were fluorescently labeled by primer extension with 6-arboxyfluorescein (6-FAM) 5'-labeled reporter sequence-specific primer (2 min at 95 C, 20 s at 68 C and 10 min at 72 C) and these products were digested with 5U of HpaI (New England Biolabs) for 2h at 37 C. The fragments were purified using Qiaquick PCR columns (Qiagen), analyzed on an ABI 3130xL genetic analyzer (Applied Biosystems) with peak positions identified by using a set of X-rhodamine (ROX)-labeled MapMarker1000 molecular weight standards (BioVentures). The raw capillary electrophoresis data was processed using Attagraph software (Attagene).

Sequence of Paired box protein Pax-6 (Homo sapiens) (P26367 whole entry, looked up): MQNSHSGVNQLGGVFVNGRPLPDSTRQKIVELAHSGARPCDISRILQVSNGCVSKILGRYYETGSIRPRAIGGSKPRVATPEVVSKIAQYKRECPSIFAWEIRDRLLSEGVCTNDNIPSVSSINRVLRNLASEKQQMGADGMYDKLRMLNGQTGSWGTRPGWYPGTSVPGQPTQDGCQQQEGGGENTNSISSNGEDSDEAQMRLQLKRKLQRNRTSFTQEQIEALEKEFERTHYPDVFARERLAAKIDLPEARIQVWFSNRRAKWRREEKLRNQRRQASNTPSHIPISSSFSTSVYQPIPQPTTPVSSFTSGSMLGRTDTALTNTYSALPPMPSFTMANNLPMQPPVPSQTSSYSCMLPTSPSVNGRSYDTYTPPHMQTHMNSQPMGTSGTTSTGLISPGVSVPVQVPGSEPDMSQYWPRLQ

Compound | outcome | AC50
CC=C(C)C=CC=C(C)C | inactive | 
NC(=O)Nc1ccccc1 | inactive | 
CCCCNS(=O)(=O)c1ccccc1 | inactive | 
CC1CC(=O)CC(C)(C)C1 (stereo not given) | inactive | 
COC(=O)c1ccccc1C | inactive | 
CC1CCC(C(C)(C)S)C(=O)C1 (stereo not given) | inactive | 
CCCCOCC(C)O (stereo not given) | inactive | 
C=CCCCCCCCCOC(C)=O | inactive | 
CC(=O)c1ccc(S(=O)(=O)NC(=O)NC2CCCCC2)cc1 | inactive | 
CC(Cl)COP(=O)(OCC(C)Cl)OCC(C)Cl (stereo not given) | inactive | 
CCCCCCCO | inactive | 
O=C(O)/C=C/c1ccccc1 | inactive | 
Nc1nc(N)nc(-c2ccccc2)n1 | inactive | 
CCN(CC)c1cccc(C)c1 | inactive | 
C=CC(=O)NCOCCCC | inactive | 
c1ccc(-c2nc3ccccc3[nH]2)cc1 | inactive | 
CC(C)COC(=O)CC(C(=O)OCC(C)C)S(=O)(=O)O (stereo not given) | inactive | 
O=C(O)CCCC(=O)O | inactive | 
O=C(Oc1ccccc1)c1ccccc1O | inactive | 
CC(C)CO | inactive | 

Compound | outcome | AC50
Oc1ccc(-c2ccccc2)c(Cl)c1 | inactive | 
COC(OC)(C(=O)c1ccccc1)c1ccccc1 |  | 66 µM (active)
COC(=O)c1ccc(C(=O)OC)c(C(=O)OC)c1 | inactive | 
Oc1ccccc1Cc1ccccc1O |  | 100 µM (active)
N#CC1(N)CCCCC1 | inactive | 
Cc1c(C(=O)c2c[nH]n(C)c2=O)ccc(S(C)(=O)=O)c1C1=NOCC1 | inactive | 
CCCC/C=C/C=C\C=O |  | 100 µM (active)
CC(C)CC(=O)OCc1ccccc1 | inactive | 
CCCCCOC(=O)CCCCC | inactive | 
CN(C)Cc1cc(CN(C)C)c(O)c(CN(C)C)c1 | inactive | 
C=Cc1ccc(OC(C)=O)cc1 | inactive | 
O=C(O)C1CCC(C(=O)O)CC1 (stereo not given) | inactive | 
O=C1CCCCCCCCCCC1 | inactive | 
CC(=O)CCC=C(C)C | inactive | 
O=C(O)C(F)(F)C(F)(F)C(F)(F)C(F)(F)C(=O)O | inactive | 
CCCCNS(=O)(=O)c1ccc(C)cc1 | inactive | 
CCCCCCCCCCCC(=O)OCC | inactive | 
O=C(O)c1ccc2c(c1)C(=O)OC2=O | inactive | 
COc1ccc(C(=O)/C(Br)=C\C(=O)O)cc1 |  | 57.1 µM (active)
COC(Cc1ccccc1)OC | inactive | 
